The list is not random: actives were taken first. Their share in the collection is about 2.3%.
CHO-K1 Ca antag: M1 antagonist counterscreen hit in parental CHO-K1 cells; inhibition, % at 3 µM; 360,000 tested, 0.6% active; ATP-induced calcium, Fluo-8 fluorescence;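 active = inhibition above a per-plate cutoff, the plate's mean sample inhibition plus 3 SD, cut at about 24% in these data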
M1 antag: blocks human M1 muscarinic receptor | P11229 | CHO-K1 hM1, Fluo-8 calcium fluorescence, ACh EC80 antagonist | inhibition, % at 3 µM | 360,000 tested, 1.3% active | AID 588852;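 active = percent inhibition above its own plate's cutoff, namely the mean of that plate's compound wells plus 3 SD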;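 note: peak over basal fluorescence ratio during 140 s after agonist addition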
Target sequence (P11229 whole entry, looked up): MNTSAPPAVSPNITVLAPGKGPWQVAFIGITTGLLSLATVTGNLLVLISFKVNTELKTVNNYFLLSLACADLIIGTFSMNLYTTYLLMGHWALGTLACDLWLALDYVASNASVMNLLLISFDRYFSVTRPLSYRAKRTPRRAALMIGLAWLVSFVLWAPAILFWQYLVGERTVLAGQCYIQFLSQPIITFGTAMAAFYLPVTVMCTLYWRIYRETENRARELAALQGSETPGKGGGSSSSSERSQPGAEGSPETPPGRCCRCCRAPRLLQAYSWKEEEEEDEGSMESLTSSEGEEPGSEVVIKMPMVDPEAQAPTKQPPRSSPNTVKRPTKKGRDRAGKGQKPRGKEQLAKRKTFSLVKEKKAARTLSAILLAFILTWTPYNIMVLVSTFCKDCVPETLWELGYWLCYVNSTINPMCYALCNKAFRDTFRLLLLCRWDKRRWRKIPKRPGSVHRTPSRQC
CHO-K1 Ca ag: counter-screen for M1 agonists: effect in parental CHO-K1 cells; Fluo-8 calcium fluorescence; scaled to maximal ATP response, vehicle zero; activation, % at 3 µM; 360,000 tested, 0.48% active; AID 602248; in the data active = activation above about 15%;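 note: untransfected CHO-K1 host cells lacking M1 receptor as counterscreen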
CHO-K1 Ca PAM: M1 PAM counterscreen hit in parental CHO-K1 cells; ATP EC20, Fluo-8 calcium fluorescence; 0% at ATP EC20, 100% at ATP max; activation, % at 3 µM; 360,000 tested, 0.02% active;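 active = activation above the run cutoff, the mean activation of all test compounds plus 3 SD, cut at about 40% in these data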;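 note: peak over basal fluorescence ratio in a 140 s read after ATP addition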
CHRM1 PAM: human CHRM1 positive allosteric modulation | CHO-K1 hM1, Fluo-8 calcium fluorescence, ACh EC20; 0% = ACh EC20, 100% = maximal ACh | AID 588819 | P11229 | activation, % at 3 µM | 360,000 tested, 0.088% active; in the data active = activation above about 19%, passing the limit was not always enough
M1 ag: human M1 muscarinic receptor agonism; P11229; CHO-K1 hM1, Fluo-8 calcium fluorescence, agonist mode; 0% DMSO, 100% acetylcholine EC100; activation, % at 3 µM; 360,000 tested, 0.33% active; AID 588814;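 active = activation above the run's mean compound activation plus 3 SD, cut at about 16% in these data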;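 note: peak over basal fluorescence ratio within a 140 s kinetic read after compound addition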
Each line names hits and unclear results; the compound was inactive in the other large screens.

CC(C)c1ccccc1NC(=O)COc1ccc(C(=O)NCCc2ccccc2)cc1	none
CCOC(=O)CCNC(=O)N1CCC(CCC(=O)NCc2ccc(F)cc2)CC1	none
CCc1nc2ccc(C(=O)N3CCN(C)CC3)cn2c1N(C)CCC(C)C	none
CC(C)=CC(=O)NCc1c(Cl)cccc1-n1cccc1	none
CC1CCCCC1NC(=O)c1cc(Cl)nc2ccccc12 (centres undefined)	none
NC1=NC(=O)C(=Cc2ccccc2)S1	CHRM1 PAM 27
Cc1ccc2c(c1)C1CN(C)CCC1N2C(=O)c1cccc(S(=O)(=O)N2CC(C)CC(C)C2)c1 (centres undefined)	M1 antag 37
CN(C)S(=O)(=O)c1cccc(NC(=O)c2ccccc2OCc2ccc(F)cc2)c1	none
Cn1c(=O)c(=O)n(C)c2cc(N3CCOCC3)c(NS(=O)(=O)c3ccc(Br)cc3)cc21	none
COC(=O)c1cc2c(cc1Cl)N1CCCCCC1=NS2(=O)=O	CHO-K1 Ca antag 23.8
Cc1cccc(C(=O)NC(=S)Nc2cccc3nc(C)ccc23)c1	none
CCOC(=O)C1CCCN(C(=O)c2cccc(NC(=O)C(CC)CC)c2)C1 (centres undefined)	CHO-K1 Ca antag 24
O=C(CCC1CCCC1)NNC(=O)c1ccccc1O	none
CN1CCN(c2ccc(NC(=O)c3ccc(Oc4ccccc4)cc3)cc2)CC1	M1 antag 46.0
COc1cccc(CN2CCN(C(=O)c3ccc(-c4ccccc4)cc3)CC2)c1	CHO-K1 Ca ag 15.6
COc1ccc(CCNC(=S)N2CCC(C(=O)c3ccc(F)cc3)CC2)cc1OC	CHO-K1 Ca ag 15
O=C(Nc1ccc(Cl)cc1)C1Cc2c(-c3ccccc3)ccnc2O1 (centres undefined)	none
COc1ccc(NS(=O)(=O)c2ccc(C(=O)N3CCN(c4ccc(F)cc4)CC3)cc2)cc1	CHO-K1 Ca ag 16
COc1cccc2cc(C(=O)C3=C(O)C(=O)N(CCN4CCOCC4)C3c3cccc(Cl)c3)oc12 (centres undefined)	CHO-K1 Ca antag 27
CCOC(=O)C1(CCOc2ccccc2)CCN(Cc2cccc(OC)c2OC)CC1	M1 antag 42
COc1ccc(SC[C@H](C)CN2CC[C@H](C(C)(C)C)CCC2=O)cc1	none
COc1ccc(Nc2nc(N)nc(CN3CCC(Cc4ccccc4)CC3)n2)cc1	M1 antag 33
Cc1cc(C)c2c(=O)n(CC(=O)Nc3cccc(Cl)c3C)sc2n1	CHO-K1 Ca ag 18.5, M1 ag 16.5
O=C(Nc1ccccc1)Nc1ccc(S(=O)(=O)N2CCCCC2)cc1	CHO-K1 Ca antag 24
COc1ccccc1NC(=O)Nc1nc(C(C)(C)C)cs1	CHO-K1 Ca ag 31
O=C1CCCN2N=C(SCC(=O)Nc3cccc(Cl)c3)SC2=N1	CHO-K1 Ca ag 16
COc1ccc(CCn2c(N)cc(=O)[nH]c2=O)cc1OC	M1 antag 28.2
CCOC(=O)C1(Cc2ccccc2)CCN(Cc2cn(CC(=O)OC)c3ccccc23)CC1	none
CC[C@@H](C)[C@@H]1CN([C@@H](C)CN2CCC[C@H]2CN2C(N)=NC[C@@H]2Cc2ccccc2)C(=N)N1CCCC1CCCC1	M1 antag 76
CC(=O)c1ccc(N2CCN(C(=O)C3CCN(S(=O)(=O)c4cccs4)CC3)CC2)cc1	none
CCOC(=O)C1CCN(C(=O)C2CCCN(S(=O)(=O)c3ccc(OCC)c(Cl)c3)C2)CC1 (centres undefined)	none
Cc1onc(-c2ccccc2Cl)c1C(=O)OCC(=O)N1CCCc2ccccc21	none
CCn1ccc(C(=O)Nc2ccc(Cl)cn2)n1	M1 antag 32.6
Cc1csc(NC(=O)CSc2ccc([N+](=O)[O-])cn2)n1	CHO-K1 Ca ag 16
CSc1ccccc1NC(=S)NCc1ccc(Cl)cc1	M1 antag 25.9
O=[N+]([O-])c1ccc(COc2cccc(CN3CCCCC3)c2)cc1	none

Screening data: PubChem, The Scripps Research Institute Molecular Screening Center
